SMILES strings stand for the structures. Active and inactive are the calls of the source. How the calls were made is not given here.

This note sets out measurements from PubChem BioAssay.

Sequence of Pantothenate synthetase (Mycobacterium tuberculosis (strain ATCC 25618 / H37Rv)) (P9WIL5 whole entry, looked up): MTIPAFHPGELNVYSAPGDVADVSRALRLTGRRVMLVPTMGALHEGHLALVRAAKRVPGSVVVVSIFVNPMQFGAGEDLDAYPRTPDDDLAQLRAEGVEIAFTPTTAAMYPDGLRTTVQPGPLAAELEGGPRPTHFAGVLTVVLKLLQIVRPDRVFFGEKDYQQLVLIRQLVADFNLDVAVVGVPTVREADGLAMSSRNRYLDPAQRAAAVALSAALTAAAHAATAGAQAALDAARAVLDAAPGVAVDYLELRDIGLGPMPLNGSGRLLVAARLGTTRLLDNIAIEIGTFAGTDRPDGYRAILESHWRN

This assay has as its target Pantothenate synthetase (Mycobacterium tuberculosis (strain ATCC 25618 / H37Rv)) (UniProt P9WIL5). Kind of assay: Recombinant Mtb pantothenate synthetase (PanC) inhibitors, coupled enzyme, confirmatory (AID 375).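 Further: 0% = full reaction with vehicle and 100% = no enzyme background.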 To be noted: coupled enzyme assay; at 10 µM, stronger effect = higher value.
For the compound `Cc1ccc(N2CC(C)Cn3c2nc2c3c(=O)n(CC(=O)OCc3ccccc3)c(=O)n2C)cc1C` (configuration not stated), the inhibition was 0% (inactive).
For `Cc1nnc(NC(=O)CSc2nnc(-c3ccc(S(=O)(=O)N4CCCC4)cc3)n2C)s1` the value was 8% (inactive); for `CCCC(=O)N1CCN(c2ccc(NC(=O)c3ccc(Br)o3)cc2)CC1`, 3% (inactive).
For `CS(=O)(=O)N(CC(=O)N1CCN(c2cccc(Cl)c2)CC1)C1CCCCC1`, the inhibition is 0% (inactive).
For `CN1CCN(CCCNC(=O)C2CC(=O)N(C3CCCCC3)C2)CC1` (configuration not stated), the inhibition was 4% (inactive).
In the case of `COC(=O)c1cc(OC)c(OC)cc1NC(=O)CC1CCCCC1`, the inhibition was 1% (inactive).
For the compound `O=C(Cc1ccccc1)Nc1nnc(-c2cccs2)s1`, the inhibition was 0% (inactive).
In the case of `O=C(c1ccc(-c2ccccc2)cc1)N1CCC(C(=O)N2CCCC2)CC1`, the inhibition is 0% (inactive).
Turning to `Cc1ccnc2c(N3C(=O)C4C5C=CC(C5)C4(C)C3=O)cccc12` (configuration not stated), the inhibition is 0% (inactive).
Consider `Cc1ccc(Cn2nnc3c(=O)n(CC(=O)NCC4CCCO4)cnc32)cc1` (configuration not stated), for which the inhibition was 0% (inactive).
With `N#Cc1c2n(c(=S)n(-c3ccccn3)c1=O)CCCCC2`, the inhibition was 2% (inactive).
Take `O=C1CN(C(=O)CN2CCCC2)C(c2ccccc2)c2cc(Br)ccc2N1` (configuration not stated): the inhibition was 0% (inactive).
In the case of `Nc1nnn(Cc2ccccc2)n1`, the inhibition is 0% (inactive).
`Cc1ccc(-c2nc(-c3cccnc3)no2)c(C)c1`: the inhibition was 5% (inactive).
As to `COc1ccc(OC)c(C(=O)CSc2nc3ncccc3[nH]2)c1`, the inhibition is 0% (inactive).
For `COCCOC(=O)c1c(C)oc2ccc(NS(=O)(=O)c3ccc(F)cc3)cc12`, the inhibition was 3% (inactive).
For `O=C(C1CCN(S(=O)(=O)c2ccc(-n3cnnn3)cc2)CC1)N1CCN(c2ccccc2)CC1`, the inhibition was 11% (inactive).
